Data as given in PubChem BioAssay AID1159580 (chemical genetic matrix, 2015).
Values joined by “and” are separate entries in the source; they are usually repeats but may differ in a detail not shown here. Identical values can stand only once. The campaign covered roughly 5,500 compounds. About 2,000 (36%) were called active. Another 18% or so got no clear call; they are omitted. Rule as the data show it: active = normalized growth mostly below about 0.91 (no sharp cut-off); inconclusive = no clear call, values can overlap the other calls; inactive = mostly above about 0.92. This is one part of the list.

Assay: chemical genetic growth profiling, strain panel (AID 1159580);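 also: tested at 20 µM; growth read once vehicle control cultures reached saturation at 30 °C; 1 = growth at the plate median or of vehicle wells; lower values mean less growth of the strain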
Settings: S. cerevisiae deletion strains, growth OD

Measured: normalized growth

CO[C@]12C[C@@H](COC(=O)c3cncc(Br)c3)CN(C)[C@@H]1Cc1cn(C)c3cccc2c13
inactive: locus YAL013W, strain DEP1, active compounds read low 1.01 | locus YAL021C, strain ccr4, active compounds read low 0.973 | locus YAL026C, strain drs2, active compounds read low 1 | locus YAL030W, strain snc1, active compounds read low 1 | locus YBL061C, strain skt5, active compounds read low 0.996 | locus YBR009C, strain hhf1, active compounds read low 0.991 | locus YBR021W, strain FUR4, active compounds read low 0.913 | locus YBR023C, strain chs3, active compounds read low 0.979 | locus YBR171W, strain sec66, active compounds read low 0.983 | locus YBR229C, strain ROT2, active compounds read low 1 | locus YBR231C, strain swc5, active compounds read low 0.951 | locus YBR279W, strain paf1, active compounds read low 0.998 | locus YCL011C, strain gbp2, active compounds read low 0.983 | locus YCL016C, strain dcc1, active compounds read low 0.998 | locus YCL029C, strain bik1, active compounds read low 1.02 | locus YCL069W, strain vba3, active compounds read low 0.998 | locus YCR088W, strain abp1, active compounds read low 1 | locus YDL005C, strain med2, active compounds read low 0.979 | locus YDL035C, strain GPR1, active compounds read low 0.99 | locus YDL040C, strain nat1, active compounds read low 0.995 | locus YDL074C, strain BRE1, active compounds read low 0.978 | locus YDL101C, strain DUN1, active compounds read low 1.01 | locus YDL134C, strain PPH21, active compounds read low 0.995 | locus YDL185W, strain tfp1, active compounds read low 1 | locus YDL192W, strain arf1, active compounds read low 1.01 | locus YDR001C, strain nth1, active compounds read low 0.994 | locus YDR069C, strain doa4, active compounds read low 0.966 | locus YDR101C, strain arx1, active compounds read low 1 | locus YDR137W, strain rgp1, active compounds read low 1.12 | locus YDR150W, strain NUM1, active compounds read low 0.999 | locus YDR159W, strain sac3, active compounds read low 1.01 | locus YDR162C, strain NBP2, active compounds read low 1 | locus YDR195W, strain ref2 0.943 | locus YDR297W, strain sur2, active compounds read low 0.987 | locus YDR318W, strain mcm21, active compounds read low 1 | locus YDR334W, strain swr1, active compounds read low 1 | locus YDR335W, strain msn5, active compounds read low 0.986 | locus YDR388W, active compounds read low 1 | locus YDR392W, strain spt3, active compounds read low 0.93 | locus YDR502C, strain sam2, active compounds read low 1 | locus YEL003W, strain gim4, active compounds read low 0.988 | locus YEL037C, strain rad23, active compounds read low 0.995 | locus YEL061C, strain CIN8 (second series), active compounds read low 0.987 | locus YEL061C, strain CIN8, active compounds read low 0.997 | locus YER015W, strain faa2, active compounds read low 0.996 | locus YER016W, strain bim1, active compounds read low 1 | locus YER110C, active compounds read low 1.01 | locus YER111C, strain swi4, active compounds read low 1.01 | locus YER155C, strain BEM2 (second series), active compounds read low 0.912 | locus YER155C, strain BEM2, active compounds read low 0.998 | locus YER167W, strain BCK2, active compounds read low 1 | locus YFR010W, strain ubp6, active compounds read low 0.99 | locus YGL078C, strain dbp3, active compounds read low 1 | locus YGL086W, strain mad1, active compounds read low 1 | locus YGL167C, strain pmr1, active compounds read low 0.996 | locus YGL173C, strain kem1, active compounds read low 0.989 | locus YGL227W, strain vid30, active compounds read low 0.994 | locus YGL240W, strain doc1, active compounds read low 0.95 | locus YGL248W, strain PDE1, active compounds read low 1.01 | locus YGL253W, strain hxk2, active compounds read low 0.998 | locus YGR078C, strain PAC10, active compounds read low 0.974 | locus YGR135W, strain pre9, active compounds read low 0.993 | locus YGR229C, strain SMI1, active compounds read low 1 | locus YGR252W, strain gcn5, active compounds read low 0.869 | locus YHR013C, strain ard1, active compounds read low 1.02 | locus YHR027C, strain rpn1, active compounds read low 0.988 | locus YHR030C, strain SLT2, active compounds read low 1.01 and 0.979 | locus YHR079C, strain IRE1 (second series), active compounds read low 1.01 | locus YHR079C, strain IRE1, active compounds read low 0.957 | locus YHR094C, strain hxt1, active compounds read low 1 | locus YHR129C, strain ARP1, active compounds read low 1.02 | locus YHR142W, strain chs7, active compounds read low 1.01 | locus YHR200W, strain rpn10, active compounds read low 1 | locus YIL066C, strain RNR3, active compounds read low 1 | locus YIL073C, strain SPO22, active compounds read low 1 | locus YIL125W, strain kgd1, active compounds read low 1.01 | locus YIR030C, strain dcg1, active compounds read low 1.01 | locus YJL092W, strain hpr5, active compounds read low 1 | locus YJL095W, strain BCK1 (second series), active compounds read low 1 | locus YJL095W, strain BCK1, active compounds read low 0.996 and 0.967 | locus YJL115W, strain asf1, active compounds read low 0.991 | locus YJL129C, strain trk1, active compounds read low 0.982 | locus YJL134W, strain LCB3, active compounds read low 1 | locus YJL154C, strain vps35, active compounds read low 0.981 | locus YJL164C, strain tpk1, active compounds read low 0.997 | locus YJL166W, strain qcr8, active compounds read low 0.972 | locus YJL168C, strain set2, active compounds read low 1 | locus YJL187C, strain SWE1 (second series), active compounds read low 1.01 | locus YJL187C, strain SWE1, active compounds read low 0.996 | locus YJR043C, strain POL32, active compounds read low 1.01 | locus YJR066W, strain TOR1, active compounds read low 0.897
